Bioassay records as filed in PubChem.
In the library only some 3.5% were active in any assay of this set; here they are far more common.
UGM FP inh – blocks M. tuberculosis UGM enzyme. P9WIQ1. purified UGM, fluorescence polarization probe displacement. inhibition, % at 10 µM. 320,000 compounds, 0.06% hits; in the data active = inhibition above about 10%, passing the limit was not always enough
Mtb hypoxia rep – inhibitors of hypoxia-regulated fluorescent reporter in Mycobacterium tuberculosis. AID 1159583. 300,000 compounds, 0.1% hits. M. tuberculosis hypoxia-regulated fluorescent reporter, fluorescence. fluorescence inhibition, % (concentration not given with the values); in the data active = fluorescence inhibition mostly above about 23%, no sharp cut-off; inactive = mostly below about 17%
FadD28 binding – M. tuberculosis FadD28 bisubstrate binding inhibition; FadD28 bisubstrate probe binding, fluorescence polarization; inhibition, % at 12.5 µM; 360,000 compounds, 0.22% hits; AID 588549; in the data active = inhibition above about 8.5%, passing the limit was not always enough
GDH-TPI inh – inhibits GDH-TPI coupling enzymes, artifact for Mtb FBA screen | AID 588335 | inhibition, % at 4.8 µM | 360,000 compounds, 1.2% hits | GDH-TPI coupled enzyme counterscreen, NADH absorbance; in the data active = inhibition above about 30%;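 note: 0% = DMSO wells and 100% = wells lacking the enzyme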
Mtb FBA inh – inhibits M. tuberculosis FBA enzyme; AID 588726; P9WQA3; 360,000 compounds, 2.3% hits; inhibition, % at 1 µM; purified M. tuberculosis FBA, fluorescence read-out; in the data active = inhibition above about 27%;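 note: 0% = vehicle and 100% = reference inhibitor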
Target sequence (P9WQA3 whole entry, looked up): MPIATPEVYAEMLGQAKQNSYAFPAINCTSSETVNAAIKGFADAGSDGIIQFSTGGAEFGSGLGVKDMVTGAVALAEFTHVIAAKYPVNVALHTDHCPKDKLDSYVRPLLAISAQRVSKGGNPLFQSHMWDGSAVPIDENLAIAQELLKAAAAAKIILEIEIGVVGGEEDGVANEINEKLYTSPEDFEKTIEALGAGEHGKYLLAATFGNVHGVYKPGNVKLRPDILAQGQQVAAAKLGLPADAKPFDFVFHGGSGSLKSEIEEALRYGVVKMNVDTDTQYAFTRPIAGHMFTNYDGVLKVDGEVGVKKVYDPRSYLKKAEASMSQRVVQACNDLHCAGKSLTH
Rv3671c protease – inhibits the M. tuberculosis serine protease Rv3671c | AID 2606 | inhibition, % at 5.96 µM | 320,000 compounds, 0.048% hits | P9WHR9; in the data active = inhibition above about 38%;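 note: extracellular domain of Rv3671c used as enzyme; 0% = enzyme with DMSO and 100% = no enzyme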
Target sequence (P9WHR9 whole entry, looked up, the tested form may be a part): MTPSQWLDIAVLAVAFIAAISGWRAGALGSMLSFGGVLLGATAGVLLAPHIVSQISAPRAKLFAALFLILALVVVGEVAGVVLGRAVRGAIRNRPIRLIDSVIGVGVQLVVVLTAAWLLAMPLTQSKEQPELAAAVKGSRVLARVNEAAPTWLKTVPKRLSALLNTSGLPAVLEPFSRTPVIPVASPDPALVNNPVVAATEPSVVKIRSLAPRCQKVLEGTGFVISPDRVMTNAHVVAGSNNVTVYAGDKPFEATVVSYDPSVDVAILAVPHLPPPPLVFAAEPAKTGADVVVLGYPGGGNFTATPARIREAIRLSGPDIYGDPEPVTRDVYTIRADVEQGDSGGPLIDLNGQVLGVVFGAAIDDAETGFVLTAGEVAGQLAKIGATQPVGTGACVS
Numbers without * were called inactive; . = not tested or not shown; + = active, no number.

SMILES | UGM FP inh | Mtb hypoxia rep | FadD28 binding | GDH-TPI inh | Mtb FBA inh | Rv3671c protease
COc1ccc(-c2nc(C#N)c(NCCCN(C)C)o2)cc1OC | 2.7 | -2.6 | -4.0 | 12.0 | + | 2.7
COc1ccc(-c2cc(C(=O)N/N=C/c3sccc3C)c3ccccc3n2)c(OC)c1 | -2.1 | . | -2.6 | 34.3* | -1.1 | 4.3
COC(=O)C1=C(c2ccc(OC(F)(F)F)cc2)CC2CCC1N2C(=O)NCCOc1ccccc1 (stereo not given) | . | -10.9 | . | . | . | .
CCOC(=O)c1cc2c(=O)n3cccc(C)c3nc2n(CCCOC)c1=NC(=O)c1cccnc1 | 1.4 | 0.5 | -3.7 | 19.5 | + | 2.1
Oc1ccc(/C=N/NC(=S)Nc2cccnc2)c(O)c1O | . | . | -0.2 | 37.0* | -8.8 | .
CSc1nc2nc(-c3ccccc3)cc(C(F)(F)F)n2n1 | 0.5 | -0.1 | -3.9 | 11.6 | 36.8* | 4.8
COc1ccc(CN2CCC3C=CCc4cccc(c43)C2)cc1 (stereo not given) | . | 4.2 | . | . | . | .
N#Cc1ccc2c(c1)nnn2-c1ccccc1 | -1.6 | 12.3 | 0.2 | -3.0 | 3.8 | -14.5
CCOc1cc2c(cc1/C=C/C(=O)O)OC(C)C2 (stereo not given) | 0.4 | 2.7 | -2.9 | -1.3 | 147.5* | -11.0
O=[N+]([O-])c1ccc(O)c(C=NNC(=S)Nc2ccc(Cl)cc2Cl)c1 | . | 10.4 | . | . | . | .
COc1ccc(C=NNC(=O)c2ccc(Br)o2)cc1Cn1cc([N+](=O)[O-])cn1 | . | 8.2 | . | . | . | .
COc1cc(C2Oc3cc(C4Oc5cc(O)cc(O)c5C(=O)C4O)ccc3OC2CO)ccc1O (stereo not given) | -2.4 | 0.7 | -1.3 | 35.8* | -2.4 | 3.6
Cc1ccc(-c2nc(C#N)c(N3CCC(C(N)=O)CC3)o2)cc1 | -1.7 | 5.4 | 0.7 | 15.1 | 178.7* | -4.0
S=c1[nH]nc(C2CCCCC2)n1N=Cc1ccc(Cl)cc1 | . | -6.8 | . | . | . | .
CN(C)c1ccc(/C=C/c2nnnn2-c2ccccc2)cc1 | -2.8 | 6.9 | 0.9 | 40.7* | -1.1 | -9.0
CC1CN(C(C)CO)C(=O)c2cccc(NC(=O)c3ccncc3)c2OC1CN(C)C (stereo not given) | . | 11.5 | . | . | . | .
Nc1ccc(C#Cc2ccc3c(=O)c4ccccc4oc3c2)cc1 | -0.7 | 10.9 | -2.0 | 22.7 | 14.1 | -5.8
COc1ccc(C=Nc2cccc3c(=O)[nH][nH]c(=O)c23)c2ccccc12 | -1.5 | -2.8 | 0.1 | 30.9* | 5.3 | 2.2
CC(/C=N/NC(=O)c1nnn(-c2nonc2N)c1CN(C)C)=C\c1ccco1 | -1.2 | . | -0.2 | 35.2* | 1.8 | -2.1
COc1ccc(N=CC2=C(O)CC(C)(C)CC2=O)cc1 | -3.8 | . | -2.7 | 41.6* | 0.1 | -8.2
O=C(CNc1ccccc1F)NN=CC1CC=CCC1 (stereo not given) | . | 10.4 | . | . | . | .
C/C(=N\NC(=O)c1c[nH]c2ccccc12)c1ccc(C)o1 | 3.3 | . | -0.9 | 32.7* | -1.8 | -0.2
COc1ccc(OC)c(/C=N/NC(=O)c2cc3c(OC)c(OC)ccc3[nH]2)c1 | -0.2 | . | -2.0 | 35.0* | 1.4 | 14.0
CC(NC(=O)c1nc[nH]c1C(=O)NCC(=O)OC(C)(C)C)C(=O)OC(C)(C)C (stereo not given) | . | 0.4 | . | . | . | .
CCOc1ccc2nc(NCCNC(=O)c3cc(OC)c(OC)c(OC)c3)c(C#N)cc2c1 | -0.5 | 9.8 | -3.9 | -8.1 | 0.9 | 1.2
SMILES | UGM FP inh | Mtb hypoxia rep | FadD28 binding | GDH-TPI inh | Mtb FBA inh | Rv3671c protease
Nc1ncc(C(=O)O)c(-c2ccccc2)n1 | . | -6.0 | 1.1 | 9.1 | 0.9 | .
CCOc1cc(C(=O)NCc2ccc3c(c2)OCO3)cc(OCC)c1OCC | -0.5 | 6.4 | -0.6 | 8.6 | 1.2 | -0.1
CCOC(=O)c1cc2ccc3ccccc3c2oc1=O | -1.5 | 7.1 | -4.7 | 8.4 | + | -1.5
CCN1C(=O)C(CC(=O)Nc2cccc(C(C)=O)c2)SC1=Nc1ccccn1 (stereo not given) | . | 12.7 | . | . | . | .
CCc1cc(C(=O)N/N=C/c2c(C)[nH]c3ccccc23)cs1 | 2.6 | . | 0.9 | 31.8* | 3.6 | 11.2
CC(=NNc1nccnc1Cl)c1c(F)c(F)c(F)c(F)c1F | . | 1.2 | . | . | . | .
C=CCC(CC(=O)NCCO)C(=O)NC(COC(=O)C(CC=C)Cc1ccc(F)cc1)Cc1ccccc1 (stereo not given) | . | 11.8 | . | . | . | .
O=c1c(-c2nc3ccccc3s2)cccn1Cc1ccccc1 | 1.4 | 16.5 | 1.5 | 20.7 | 194.3* | 7.9
CCOc1cc(/C=N/N=C2/NC(=O)C(CC(=O)O)S2)ccc1OCc1ccccc1Cl (stereo not given) | -0.9 | . | -2.3 | 39.7* | -0.4 | -11.5
Cc1c(Cc2ccccc2)c(=O)oc2cc(OCC(=O)N3CCC(C(=O)O)CC3)ccc12 | -1.4 | . | -4.2 | 32.4* | 148.2* | 1.9
O=c1[nH]c2ccccc2nc1N1CCOCC1 | -0.2 | . | 0.0 | 25.9 | -2.0 | -4.2
COc1ccc(-c2ccc(C)cc2)cc1C1C2C=CCC[C@@]2(C)C(=O)N1Cc1ccccc1 (stereo not given in full) | . | 4.9 | . | . | . | .
CCOc1c2ccc(C(=O)NCc3ccccc3OC)cc2nn1CC | -0.7 | 1.6 | 1.6 | -1.2 | 46.8* | 6.4
FC(F)(F)c1cnc(N/N=C/c2ccncc2)c(Cl)c1 | 2.5 | . | -0.8 | 56.8* | -0.4 | -5.9
CC(=O)Nc1ccc(S(=O)(=O)Nc2nc3ccccc3nc2N2CCCCCC2)cc1 | -1.4 | -3.7 | 0.4 | 32.5* | 9.8 | -0.1
COc1ccc(C2CC(c3cccs3)=NN2C(=O)CN2CCCCC2)cc1 (stereo not given) | 3.1 | -5.6 | -1.5 | 12.0 | 5.5 | 9.1
CC1(c2ccc(Cl)cc2)NC(=O)N(CC(=O)NC2CCCCC2)C1=O (stereo not given) | 2.0 | 15.4 | -1.9 | -0.9 | 0.9 | -1.1
CC(C)NC(=O)N(C)CC1Oc2c(NC(=O)C3CCCCC3)cccc2C(=O)N(C(C)CO)CC1C (stereo not given) | . | 3.7 | . | . | . | .
O=C(O)c1ccccc1-c1ccc(C=c2sc3nc4cc(Br)cnc4n3c2=O)o1 | . | 1.1 | 12.6* | 21.3 | -3.3 | .
CC(=O)c1ccc(N2CCN(C(=O)CCCn3c(=O)[nH]c4ccsc4c3=O)CC2)cc1 | -3.6 | 2.7 | 0.6 | 30.5 | 1.2 | 7.9
Cc1ccc(NC(=S)Nc2cccc3ccccc23)cc1 | -0.9 | 2.5 | 0.0 | 6.5 | 21.2 | -1.1
O=C1OCCN1C(=O)[C@H]1[C@H](c2ccc(F)cc2)C(c2ccccc2)=NN1c1ccccc1 | . | 0.5 | -1.4 | 10.0 | 13.3 | .
COc1ccc(OC)c(S(=O)(=O)N2CCC3(CC2)OCCN3S(=O)(=O)c2cccs2)c1 | 0.2 | -1.7 | 10.0* | 6.9 | 1.3 | 6.9
O=C(CCC(=O)Nc1ccc(F)cc1)NN=Cc1ccc(O)cc1O | . | 5.0 | . | . | . | .
CC(=NNC(=O)c1nnn(-c2nonc2N)c1CN(C)c1ccccc1)c1ccc(O)cc1 | . | 3.7 | . | . | . | .
SMILES | UGM FP inh | Mtb hypoxia rep | FadD28 binding | GDH-TPI inh | Mtb FBA inh | Rv3671c protease
C=CCNC(=O)c1cn(CC)c2cc(N3CCN(C(=O)c4ccco4)CC3)c(F)cc2c1=O | 1.1 | -3.0 | -3.0 | 20.5 | 97.0* | -7.4
O=C(c1ccccc1)c1ccc(N2CCOCC2)cc1 | . | . | -0.8 | 37.9* | 3.0 | .
Cc1cc2c(C)nc(-c3ccccc3)nc2o1 | 0.3 | 2.0 | 1.3 | 0.8 | 1.9 | -1.5
COc1cc(C2NC(C(=O)O)Cc3c2[nH]c2ccccc32)cc(OC)c1OC (stereo not given) | -0.4 | -5.1 | 0.5 | 17.5 | 9.2 | -1.4
Cc1cc(Nc2nc3ccccc3[nH]c2=O)n(-c2ccccc2)n1 | 1.6 | . | 0.4 | 42.5* | 4.2 | -12.5
Cc1ccc(CCNC(=O)c2cc(-c3ccncc3)nc3ccccc23)cc1 | -0.9 | 3.0 | -4.1 | 2.6 | 22.4 | -15.8
